# According to the supplement of paper PMC13380429:
# A number with no mark means an inactive call.
# Tested on: Vero E6 infected with SARS-CoV-2
# Experiment: inhibition of SARS-CoV-2 cytopathic effect; higher = more antiviral protection, active = above 15
# Settings: 48 h
SMILES,inhibition of SARS-CoV-2 cytopathic effect (1 nM),inhibition of SARS-CoV-2 cytopathic effect (8.33 nM),inhibition of SARS-CoV-2 cytopathic effect (100 nM),inhibition of SARS-CoV-2 cytopathic effect (833.33 nM),inhibition of SARS-CoV-2 cytopathic effect (10000 nM)
CC(=O)O[C@@]12CO[C@@H]1C[C@H](O)[C@@]1(C)C(=O)[C@H](O)C3=C(C)[C@@H](O)C[C@@](O)([C@@H](OC(=O)c4ccccc4)[C@H]21)C3(C)C [10-deacetylbaccatin],-0.5%,0.94%,-1.67%,-4.55%,-2.63%
COc1cc2c(cc1O)C(CCc1ccc(Cl)cc1)N(C)CC2 (stereo not given),0.21%,2.27%,0.29%,0%,0.49%
CC(C)NCCCn1c(Sc2cc3c(cc2I)OCO3)nc2c(N)ncnc21,-3.36%,-0.68%,-0.95%,-7.21%,-3.3%
CC1CC(OC(=O)C(O)c2ccccc2)CC(C)(C)C1 (stereo not given) [cyclandelate],-0.8%,0.54%,-0.37%,-0.91%,-1.81%
COc1cc(C(=O)NCc2ccc(OCCN(C)C)cc2)cc(OC)c1OC [trimethobenzamide],-2.2%,-1.41%,2.21%,-1.81%,-0.65%
CC[C@H](NC(=O)c1c(O)c(-c2ccccc2)nc2ccccc12)c1ccccc1 [talnetant],-0.24%,0.6%,-1.02%,-1.22%,2.11%
O=C1CCC[C@@H]2[C@H]3CCCN4CCC[C@@H](CN12)[C@@H]34 [matrine],-2.75%,-0.7%,-1.73%,-0.8%,-2.2%
Nc1ncnc2c1c(-c1ccc(Cl)cc1)nn2-c1cccc(-c2cnnn2Cc2cccc(-c3ccccc3)c2)c1,-2.81%,-0.01%,-1.05%,-2.27%,-0.83%
Cc1c[nH]c2ncnc(N3CCC(CN)(C(=O)Nc4cccc(OC(=O)N(C)C)c4)CC3)c12,-0.02%,-1.69%,4.07%,-0.25%,5.79%
C=CC[N+]1([C@H]2C[C@H]3[C@@H]4CC[C@H]5C[C@H](O)[C@@H](N6CCOCC6)C[C@]5(C)[C@H]4CC[C@]3(C)[C@H]2OC(C)=O)CCCC1,-0.55%,-0.87%,2.36%,1.73%,0.75%
NS(=O)(=O)c1cc2c(cc1Cl)N=CNS2(=O)=O [chlorothiazide],0.29%,0%,-0.95%,-0.05%,-0.76%
CCOC(=O)[C@@]1(CCCCCCOc2ccc(Cl)cc2)CO1 [etomoxir],-0.23%,-0.29%,1.79%,2.79%,-4.51%
O=C1c2ccccc2C(=O)C1c1ccc(Cl)cc1 [chlorindione],-5.54%,-6.24%,-3.27%,0.64%,0.34%
CCCCc1ccc2[nH]c(NC(=O)OC)nc2c1 [parbendazole],0.24%,0.63%,-0.29%,-0.99%,-1.63%
CCOC(=O)[C@H](CCc1ccccc1)N[C@H]1CS[C@H](c2cccs2)CN(CC(=O)O)C1=O [temocapril],-2.77%,-0.7%,1.38%,-0.25%,-3.19%
CCCCCCCCCCCCCCCCCC(=O)OCC(O)CO (stereo not given) [monostearin],3.45%,0.27%,0.45%,0.48%,-0.08%
N[C@@H](CSS(=O)(=O)O)C(=O)O [S-sulfo-L-cysteine],-0.33%,1.82%,-0.09%,1.93%,0.23%
O=S(=O)(Cc1ccccc1)Nc1ccc(-c2ccc3c(cnn3-c3ccc(F)cc3)c2)c(C(F)(F)F)c1,0.84%,1.44%,-0.94%,2.01%,-3.81%
Cc1ncc([N+](=O)[O-])n1CCO [metronidazole],1.71%,-0.45%,1.81%,0.19%,-1.16%
C(#Cc1nc2ncccc2nc1OCCN1CCCC1)c1ccccc1,-1.59%,-0.87%,-1.72%,7.05%,15.8% (active)

SMILES,inhibition of SARS-CoV-2 cytopathic effect (1 nM),inhibition of SARS-CoV-2 cytopathic effect (8.33 nM),inhibition of SARS-CoV-2 cytopathic effect (100 nM),inhibition of SARS-CoV-2 cytopathic effect (833.33 nM),inhibition of SARS-CoV-2 cytopathic effect (10000 nM)
O=C(O)c1ccccc1C(=O)Nc1ccc(S(=O)(=O)Nc2nccs2)cc1 [phthalylsulfathiazole],-0.6%,1.91%,1.2%,1.78%,-0.84%
Cc1ccc(-c2c(-c3nn(C)c4ncnc(N5CC[C@H](N6CCCCC6)C5)c34)cnn2C)cc1,-0.9%,-0.84%,0.89%,-2.4%,-0.65%
OC(CCCN1CCN(c2ncc(F)cn2)CC1)c1ccc(F)cc1 (stereo not given),-3.3%,-0.94%,3.34%,4.34%,0.33%
O=S(=O)(O)CCS [mesna],2.64%,4.29%,1.16%,5.57%,0.95%
CCOC(=O)C1=C(C)NC(c2ccccc2)=C(C(=O)OCc2ccc([N+](=O)[O-])cc2)[C@@H]1C#Cc1ccccc1,2.05%,-1.34%,0.42%,1.51%,3.9%
CN1CC2c3ccccc3Oc3ccc(Cl)cc3C2C1 (stereo not given) [asenapine],1.23%,-0.6%,1.72%,-0.01%,6.35%
CCOC(=O)c1ncn2c1CN(C)C(=O)c1cc(F)ccc1-2 [flumazenil],-5.56%,-4.56%,-4.89%,-4.65%,-1.96%
CCCN(CCC)C1Cc2cc(OC)c(OC)cc2C1,-0.72%,-0.86%,-2.03%,0.79%,-2.36%
O=C(NCCN1CCN(c2ncccn2)CC1)C12CC3CC(CC(C3)C1)C2 [adatanserin],-1.23%,0.62%,-2.77%,2.26%,-1.99%
CC[N+](C)(CC)CC(=O)Nc1c(C)cccc1C [N-methyllidocaine-iodide],1.32%,2.44%,0.64%,1.63%,1.7%
C=C(CC)C(=O)c1ccc(OCC(=O)O)c(Cl)c1Cl [etacrynic-acid],1.1%,2.25%,2.32%,4.17%,-6.97%
C[C@H](NC(=O)[C@@H](O)c1cc(F)cc(F)c1)C(=O)N[C@@H]1C(=O)N(C)c2ccccc2-c2ccccc21,-3.7%,-4.79%,-8.67%,-14%,-7.15%
O=C(O)c1cccc(-c2noc(-c3ccccc3F)n2)c1 [ataluren],-0.23%,0.96%,0.68%,2.99%,2.92%
"COc1cc2c(cc1OC)[C@H](C)NCC2 [Isoquinoline,-6,7-dimethoxy-1-methyl-1,2,3,4-tetrahydro,]",-4.15%,-1.29%,-0.88%,-1.82%,-2.99%
CCCCN(CCCC)CCCOC(=O)c1ccc(N)cc1 [butacaine],1.8%,5.07%,2.1%,-1.71%,-2.04%
OC[C@@H](O)[C@@H](O[C@@H]1O[C@H](CO)[C@H](O)[C@H](O)[C@H]1O)[C@H](O)[C@@H](O)CO,-1.07%,0.84%,0.06%,0.18%,-0.36%
O=c1[nH]c([C@@H]2CCCN2)nc2c1oc1ccc(Cl)cc12,-0.27%,0.12%,1.61%,-0.54%,-2.54%
COc1cc(Cc2cnc(N)nc2N)cc(OC)c1OC [trimethoprim],-0.11%,0.21%,-0.75%,2.08%,2.04%
CN1C(C)(C)CCCC1(C)C [pempidine],-2.83%,-0.7%,-4.34%,-1.68%,-2.1%
C[C@H](N)Cc1cccc(O)c1 [gepefrine],1.14%,1.71%,1.51%,1.38%,0.56%
